Inhibition data for eleven molecules are collected here from ChEMBL document CHEMBL1157539, “Thousands of chemical starting points for antimalarial lead identification” (Nature, 2010).

What is called Inhibition is how much of the control response was suppressed. A high value points to strong suppression.

Common to all, as to assay type: functional
Assay [1] concerns Plasmodium falciparum. Description: GSK_TCMDC: Inhibition of Plasmodium falciparum 3D7 in whole red blood cells, using parasite LDH activity as an index of growth. Test compounds present at 2uM.
For assay [2], the system named is Plasmodium falciparum. Description: GSK_TCMDC: Inhibition of Plasmodium falciparum Dd2 in whole red blood cells, using parasite LDH activity as an index of growth. Test compounds present at 2uM.
The next assay concerns HepG2. Description: GSK_TCMDC: Percent inhibition of human HepG2 cell line. Test compounds present at 10uM.

Turning to `CCOC(=O)C(Oc1ccc2ccccc2c1)C(=O)OCC`, the Inhibition in the assay with Plasmodium falciparum [1] came to 98%; with Plasmodium falciparum [2], 0%; in the assay with HepG2, 8%.
The like results for `COc1ccc(Cl)cc1N1CCN(CCCNC(=O)c2ccc(-c3nc4ccc(C(F)(F)F)cc4[nH]3)c(C)c2)CC1` were, in that order, 95%, 14% and 6%.
Taken in the same sequence, the figures for `CC(=O)Nc1ccc(C(=O)NC2CCN(c3ccnc4cc(Cl)ccc34)CC2)cc1.O=C(O)C(F)(F)F` were 100%, 99% and 5%.
Taken in the same sequence, the figures for `O=C(/C=C/c1ccc(Cl)c(Cl)c1)NCCCCCN1CCC(NC(=S)Nc2ccc(Cl)cc2Cl)CC1` were 99%, 47% and 53%.
Take `N.Nc1nc2c(ncn2COC2COP(=O)(O)OC2)c(=O)[nH]1` (stereo not drawn): the Inhibition in the assay with Plasmodium falciparum [1] was 81%; in the assay on Plasmodium falciparum [2] it was 54%; with HepG2 it was 7%.
Taken in the same sequence, the figures for `O=C(NC1CCC(N2CCCC(OCc3ccccc3)C2)CC1)c1cc2ccccc2[nH]1` (stereo not drawn) were 94%, 11% and 38%.
The like results for `CN(C)CCN(Cc1ccc(-c2ccc(CNCCc3ccccc3)cc2)nc1)C(=O)CCC1CCCC1.O=C(O)C(F)(F)F` were, in that order, 96%, 89% and 98%.
Taken in the same sequence, the figures for `Cc1cc(N2CC=CCC2)nc(NC(=N)Nc2ccc(Br)cc2)n1` were 98%, 41% and 10%.
Take `COC(=O)c1cccc(NC(=O)NC2CCN(c3ccnc(NCc4ccc(F)cc4)n3)CC2)c1`: the Inhibition in the assay with Plasmodium falciparum [1] is recorded as 93%; with Plasmodium falciparum [2], 39%; in the assay with HepG2, 29%.
Taken in the same sequence, the figures for `Oc1cc(Nc2ccnc3cc(I)ccc23)ccc1F` were 99%, 99% and 0%.
The like results for `Cl.c1cc(COc2ccc(C3=NCCN3)cc2)nc(COc2ccc(C3=NCCN3)cc2)c1` were, in that order, 100%, 98% and 8%.
